Shown are actives, neighbours in structure and some others; about 11% of the full set was active somewhere.
ALDH1A1 block – qHTS Assay for Inhibitors of Aldehyde Dehydrogenase 1 (ALDH1A1); Potency, µM (titrated, usually from 75.3 µM), actives largely listed as inhibitors; Purified ALDH1A1, NADH fluorescence, propionaldehyde substrate; hit rate 7.3% among 220,000
Target sequence (P00352 whole entry, looked up): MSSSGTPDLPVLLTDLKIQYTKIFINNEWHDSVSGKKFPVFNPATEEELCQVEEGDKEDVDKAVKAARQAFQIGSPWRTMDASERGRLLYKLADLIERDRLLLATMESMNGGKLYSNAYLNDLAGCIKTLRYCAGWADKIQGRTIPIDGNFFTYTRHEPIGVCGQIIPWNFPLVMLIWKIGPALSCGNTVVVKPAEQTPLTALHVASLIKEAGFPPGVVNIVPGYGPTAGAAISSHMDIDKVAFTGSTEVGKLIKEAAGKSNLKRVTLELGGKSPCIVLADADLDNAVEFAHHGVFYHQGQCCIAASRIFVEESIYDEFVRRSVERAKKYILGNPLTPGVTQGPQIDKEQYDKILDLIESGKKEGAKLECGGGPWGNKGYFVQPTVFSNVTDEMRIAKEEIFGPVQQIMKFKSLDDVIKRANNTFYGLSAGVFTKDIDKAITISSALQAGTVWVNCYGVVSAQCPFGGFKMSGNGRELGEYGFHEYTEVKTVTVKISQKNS
HPGD inh – qHTS Assay for Inhibitors of HPGD (15-Hydroxyprostaglandin Dehydrogenase); Potency, µM, most hits filed as inhibitors; purified HPGD, NADH fluorescence kinetic, PGE2 substrate; 15-hydroxyprostaglandin dehydrogenase [NAD(+)] (Homo sapiens), P15428; hit rate 4.3% among 150,000
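20 nM HPGD preincubated 15 min at room temperature with compound in 50 mM Tris-HCl pH 8, 0.01% Tween 20. Started with 1 mM NAD+ and 30 uM prostaglandin E2; NADH fluorescence (360/450 nm) read 5 times over 30-s intervals, last minus first.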
PNC inhibitor – High Content Assay for Compounds that inhibit the Assembly of the Perinucleolar Compartment; PC3M PTB-GFP, PNC prevalence imaging, 16 h; stronger effect = lower value; activity change (PNC), negative = inhibition, % at 10 µM; hit rate 3.1% among 140,000; AID 2417, 2010;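 active = readout at or below -70, meaning at least 70% loss of cells showing the perinucleolar compartment, a nuclear body marking cancer cells; inconclusive = readout between -30 and a set limit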
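Read-out is percentage of cells bearing a perinucleolar compartment, from automated 20x imaging of fixed, Hoechst-stained PC3M PTB-GFP cells. Cells were seeded 4 h, then exposed 16 h to compound (23 nl of library stock) in duplicate plates.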
Each line names hits and unclear results; the compound was inactive in the other large screens. Unless noted, calls follow the shape of the dose curve; as a rule, active = well fitted inhibition curve with a large enough effect (not every such curve was filed as active); inconclusive = small, poorly fitted or top-dose-only effect, or another doubt; inactive = no such curve, though single readings can be large or run the other way.

Cc1ccccc1Nc1nc2ccccc2s1	none
Cn1c[n+](C)cc1-c1ccc(/C(N)=N/O)cc1	ALDH1A1 block inconclusive, PNC inhibitor -80
Cc1cccc(CN2CCN(c3nc4nonc4nc3NC3CC3)CC2)c1	ALDH1A1 block 16µM (no result: HPGD inh, PNC inhibitor)
COc1ccc(C(NC(=O)c2c(F)c(F)c(F)c(F)c2F)c2ccccc2)cc1 (stereo not drawn)	none
COc1ccccc1/C=N/NC(=O)c1ccc(Cn2nc([N+](=O)[O-])cc2C)cc1	ALDH1A1 block 14µM, HPGD inh inconclusive
CN(C)c1ccc(C2=NOC(CN3C(=O)c4ccccc4S3(=O)=O)C2)cc1 (stereo not drawn)	ALDH1A1 block 15.8µM, HPGD inh inconclusive
CCCC1=NN2C(=N)/C(=C\c3ccc(SCc4ccco4)o3)C(=O)N=C2S1	ALDH1A1 block 22.4µM, HPGD inh 22.4µM
[O-]/C(=C(\C(=S)NCc1ccc2c(c1)OCO2)[n+]1ccccc1)c1ccc(Cl)s1	ALDH1A1 block 16µM (no result: HPGD inh, PNC inhibitor)
CC(=O)Nc1ccc(/C=N/NC(=O)c2cc3ccccc3nc2C)cc1	ALDH1A1 block inconclusive, PNC inhibitor inconclusive
O=C(NC(C(=O)c1ccccc1)N1CCOCC1)c1cccs1 (stereo not drawn)	ALDH1A1 block inconclusive
Cc1ccc(NC(=O)CC2S/C(=N/N=C/c3ccco3)NC2=O)cc1Cl (stereo not drawn)	none (no result: HPGD inh, PNC inhibitor)
Cc1ccccc1N1CN(Cc2ccco2)CNC1=S	ALDH1A1 block inconclusive, PNC inhibitor inconclusive
CC(=O)c1cc2c(cc1NC(=O)CN1CCCCCCC1)OCO2	ALDH1A1 block 10µM
Cc1c2cc[n+](CCN3CCCCC3)cc2c(C)c2c1[nH]c1ccc(O)cc12	none (no result: PNC inhibitor)
O=C1[C@H]2[C@H]3[C@H](O)[C@H](O)C/C(=N/OC[C@@H](O)COCc4ccco4)[C@H]3CC[C@@H]2C(=O)N1C1CCCCC1	none (no result: HPGD inh, PNC inhibitor)
COCCn1c(SCC(=O)N2CCCc3ccccc32)nnc1-c1ccco1	PNC inhibitor inconclusive
O=C(COC(=O)c1cccc(S(=O)(=O)N2CCc3ccccc32)c1)Nc1ccc(Cl)cn1	PNC inhibitor inconclusive
C=C(C)CN(CC)C(=O)CCc1nnc(CCc2c[nH]c3ccccc23)o1	none (no result: HPGD inh, PNC inhibitor)
COc1ccc(NC(=O)C2CCN(C(=O)c3ccc(OC)cc3)CC2)cc1	none
COc1cccc([C@@H]2Oc3ccc(OC)cc3C[C@H]2OC(=O)Nc2cc(OC)c(OC)c(OC)c2)c1	none (no result: PNC inhibitor)
O=[N+]([O-])c1cccc(C2=N[C@@H](Cc3ccccc3)CO2)c1	ALDH1A1 block inconclusive (no result: PNC inhibitor)
COC(=O)c1c(C(=O)OC)c2n(c1C)CCC2	none
COc1ccc(NC(=O)C2C3C=CC(C3)C2C(=O)NCc2ccco2)c(OC)c1 (stereo not drawn)	ALDH1A1 block inconclusive, HPGD inh 25.1µM
c1ccc(CSc2n[nH]c(-c3ccco3)n2)cc1	HPGD inh 13µM, PNC inhibitor inconclusive
CC1CC(C)(C)NCc2ccccc21 (stereo not drawn)	ALDH1A1 block 0.562µM (no result: HPGD inh)
Cc1nnc(SCc2cc([N+](=O)[O-])cc3c2OCOC3)n(N)c1=O	none (no result: HPGD inh, PNC inhibitor)
Cc1ccc(CNC(=O)COC(=O)C2CCN(S(=O)(=O)c3cccs3)CC2)cc1	none (no result: HPGD inh, PNC inhibitor)
CC(=O)c1c(C)[nH]c(C(=O)Nc2cccc(S(=O)(=O)N(C)c3ccccc3)c2)c1C	none (no result: HPGD inh, PNC inhibitor)
COCCNC(=O)CN(C(=O)Cn1nnc2ccccc21)c1cc(C)cc(C)c1	none (no result: HPGD inh, PNC inhibitor)
Cc1cc(C(F)(F)F)nn1Cc1n[nH]c(=S)n1-c1ccc(Cl)cc1	none
NC(=O)[C@@H]1CCCN1Cc1nc(-c2cccs2)no1	none (no result: HPGD inh, PNC inhibitor)
O=C(Nc1cccc(F)c1)N1CCC2(CC1)CCN(C(=O)c1cc(C(F)(F)F)cc(C(F)(F)F)c1)CC2	none (no result: PNC inhibitor)
COc1ccc(CNc2nc(-c3cccc(NS(C)(=O)=O)c3)nc3ccccc23)c(OC)c1	none (no result: HPGD inh, PNC inhibitor)
Cc1ccccc1-n1c(SCc2c(C)noc2C)nnc1-c1cccnc1	PNC inhibitor inconclusive (no result: HPGD inh)
O=S(=O)(c1cnc[nH]1)N1CCc2ccccc21	ALDH1A1 block 20µM
Cc1nn(-c2ccccc2)c(N)c1N=Nc1ccccc1	ALDH1A1 block inconclusive, HPGD inh 20µM
CC(=O)c1ccc(NCCC(=O)c2ccccc2)cc1	ALDH1A1 block 6.3µM (no result: HPGD inh, PNC inhibitor)
Cc1nn(-c2ccccc2)c(C)c1NC(=O)c1cccs1	none
O=C(NCC1CCCO1)c1ccccc1 (stereo not drawn)	HPGD inh 20µM
Cc1ccc(S(=O)(=O)n2nc(OC(=O)C3CCCCC3)cc2N)cc1	ALDH1A1 block inconclusive
Cc1cnc(C)c(N(C)NC(=S)Nc2ccccc2)n1	PNC inhibitor -109.0
O=C(C1CCCCN1S(=O)(=O)c1ccccc1)N1CCN(C(c2ccccc2)c2ccccc2)CC1 (stereo not drawn)	PNC inhibitor inconclusive
[O-]/C(=C(\C(=S)NCc1ccco1)[n+]1ccccc1)c1ccccc1Br	none
CC(C)Oc1ccc(C(=O)Nc2ccc(C(F)(F)F)n(C)c2=O)cc1	none
COc1ccc(C(CC(=O)NCc2ccccc2)Sc2n[nH]c(-c3ccccc3)n2)cc1 (stereo not drawn)	HPGD inh 7.9µM
O=C(CCCO)N/N=C/c1ccccc1[N+](=O)[O-]	ALDH1A1 block inconclusive
COCCN=C1OC(=O)N2C(=O)C3=C4C(C[C@H]5C(=O)N(CC(=O)OC)C(=O)[C@H]5[C@H]4[C@@]12Cc1ccccc1)[C@H]1C(=O)N(CC(=O)OC)C(=O)[C@H]1[C@H]3C (stereo partly drawn)	none (no result: PNC inhibitor)
COc1ccc(NS(=O)(=O)c2cc(NC(=O)c3ccncc3)ccc2N2CCOCC2)cc1	none
Cc1ccc(O)c(NC(=O)CCCC(=O)O)c1	PNC inhibitor -101
CSc1nnc2c(n1)OC(c1ccccn1)N(C(C)=O)c1ccccc1-2 (stereo not drawn)	none (no result: HPGD inh, PNC inhibitor)
CC(=O)c1ccc(S(=O)(=O)Nc2cc3c(cc2C(C)=O)OCO3)cc1	none (no result: HPGD inh, PNC inhibitor)
O=S(=O)(NCCNS(=O)(=O)c1cccs1)c1cccs1	none
CC(=O)c1c(C)[nH]c(C(=O)N2CCc3ccccc3C2)c1C	HPGD inh 18µM
Cc1ccc(C(=O)OCC(=O)NC(=O)c2cccn2C)cc1	PNC inhibitor -81
Cc1nc2ccccc2n(CC(=O)Nc2cc(Cl)cc(Cl)c2)c1=O	none (no result: HPGD inh, PNC inhibitor)
COc1ccc(Br)cc1C1CC(=O)N2CN(Cc3ccccc3)CSC2=C1C#N (stereo not drawn)	ALDH1A1 block 0.11µM, HPGD inh 7.1µM
Cc1ccc(S(=O)(=O)NCCC(=O)O)cc1	none
COc1ccc(/C=C2\SC(=S)N(NC(=O)c3csc4c3CCCC4)C2=O)cc1	none
O=C(NNS(=O)(=O)c1ccc(F)c(Cl)c1)c1cccc(S(=O)(=O)N2CCOCC2)c1	none
COc1cccc(/C=C(\CC(=O)O)c2nc3ccccc3s2)c1	none (no result: HPGD inh, PNC inhibitor)
O=c1[nH]c2cc3c(cc2cc1CN(Cc1nnnn1C1CCCC1)C1CCCC1)OCCO3	ALDH1A1 block inconclusive
Cc1ccc(-n2c(-c3cccc(C)c3)n[nH]c2=S)cc1	HPGD inh 22.4µM
Cc1onc(-c2ccccc2)c1C(=O)N1CCN(c2ncccn2)CC1	none (no result: HPGD inh, PNC inhibitor)
Cc1[nH]n(-c2ccccc2)c(=O)c1-c1ccc(Cl)cc1	none
O=C(Cn1c(O)c(/C=C2\C=Nc3ccccc32)sc1=O)N1CCOCC1	none (no result: HPGD inh, PNC inhibitor)
CC(C)(C)c1ccc(NNC(=O)C2CCC2)cc1	none (no result: HPGD inh, PNC inhibitor)
CCN(CC)S(=O)(=O)c1ccc(NC(=O)c2ccc(NS(C)(=O)=O)cc2)cc1	ALDH1A1 block inconclusive
O=S(=O)(NCc1ccco1)c1cnc(Cl)c(Br)c1	ALDH1A1 block 22µM
COc1cccc(-c2cncnc2NCc2ccc(OC)cc2OC)c1	ALDH1A1 block inconclusive (no result: PNC inhibitor)
CCCCNC(=S)NC(C)(C)CO	none (no result: HPGD inh, PNC inhibitor)

Source: PubChem BioAssay (National Center for Advancing Translational Sciences (NCATS))
